HIF-2a inh = blocks HIF-2a reporter activity; actives 0.72% (n = 360,000); AID 624352; 786-0 RCC cells HIF-2a reporter, luciferase luminescence, overnight; inhibition, % at 18.8 µM;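 active means inhibition of the luminescence signal of 40% or more relative to plate controls, in a single-dose primary screen at 18.75 µM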
PAX8 inh HTS = lowers PAX8-driven luciferase in RMG-I cells | RMG-I TPO-luciferase reporter, SteadyGlo, 24 h | inhibition, % at 12.6 µM | actives 1.2% (n = 360,000) | AID 652154;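 active means mean replicate inhibition at least 60% with every replicate also reaching 60%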;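 further: luciferase light reporting Pax8 driven TPO promoter activity; plate controls were median of neutral control wells for no effect and mitoxantrone controls for full effect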
EWS-Fli inh = inhibitors of EWS/Fli oncoprotein transcriptional activity; A673 NR0B1-luciferase reporter, viability-normalised; inhibition, % at 12.6 µM; actives 0.67% (n = 350,000);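 active means mean inhibition of at least 50% after viability correction, with every replicate also passing that limit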;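 further: firefly luciferase signal divided by Alamar Blue viability fluorescence both relative to DMSO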
CF NFkB block = inhibitors of cystic fibrosis induced NF-kB. KKLEB NF-kB-GFP reporter, PAF-induced, GFP fluorescence overnight. actives 0.86% (n = 360,000). inhibition, % at 5 µM;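 active means at least 50% inhibition at 5 µM, scaled per plate between neutral and stimulator controls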;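 further: PAF is a Pseudomonas aeruginosa culture filtrate used as stimulus; plate controls were PAF-stimulated DMSO wells for no effect and unstimulated DMSO wells for full effect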
KKLEB tox = counter-screen for CF NF-kB inhibitors: cytotoxicity | KKLEB CF airway cells viability, ATPlite luminescence, overnight; active compounds read low; cells stimulated with P. aeruginosa culture filtrate | actives 0.36% (n = 360,000) | activity change (cytotoxicity), % at 5 µM;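 active means corrected activity change at or below -50% at 5 µM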
CF NFkB conf = confirmation of cystic fibrosis induced NF-kB inhibitors; actives 64% (n = 1,300); inhibition, % at 5 µM; KKLEB CF airway cells, PAF-induced NF-kB-GFP fluorescence, overnight; shares compounds with CF NFkB block; in the data active means inhibition above about 40%;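 further: stimulus PAF is a Pseudomonas aeruginosa filtrate and not platelet activating factor; plate controls were DMSO wells with stimulus for no effect and unstimulated DMSO wells for full effect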
* = called active by the depositor; ! = a repeat was not active. An excerpt weighted towards active compounds, which were near 2.1% of everything screened.

Screening Cc1ccc(Nc2nc(N)nc(CC#N)n2)cc1 returned HIF-2a inh -305.8, CF NFkB block -4.2 and KKLEB tox -20.4.
Screening Cc1ccc(C(=O)Nc2cccc(C(F)(F)F)c2)cc1NC(=O)c1nccnc1N returned HIF-2a inh 12.3, PAX8 inh HTS 7.4, EWS-Fli inh 16.0, CF NFkB block 59.2*!, KKLEB tox -44.5 and CF NFkB conf 78.1*.
`COc1cccc(-c2nnc3sc(C4CCCCC4)nn23)c1` gave HIF-2a inh -74.9, CF NFkB block 85.9*, KKLEB tox 3.8 and CF NFkB conf 96.4*.
Screening CC(C)Cc1nc2oc3c(NCC4CCCO4)ncnc3c2c2c1CCC2 (stereo not given) returned HIF-2a inh 15.8, PAX8 inh HTS 81.6*, CF NFkB block 76.4*, KKLEB tox -0.3 and CF NFkB conf 90.5*.
Screening COc1ccc(-c2cc(=O)oc3cc(O)ccc23)cc1 returned HIF-2a inh -4.5, PAX8 inh HTS 5.4, EWS-Fli inh 14.5, CF NFkB block 82.0*, KKLEB tox -3.9 and CF NFkB conf 86.0*.
`O=[N+]([O-])c1ccc(CS(=O)c2ccccc2)cc1` (stereo not given) gave HIF-2a inh -15.3, PAX8 inh HTS -1.4, EWS-Fli inh -10.7, CF NFkB block -1.1 and KKLEB tox 5.3.
Screening N#Cc1cccc(-c2ccc3c(c2)[C@H]2[C@H](CCN2C(=O)c2ccncc2)[C@H](CO)N3)c1 returned PAX8 inh HTS 15.1 and EWS-Fli inh -17.2.
Screening O=C1N(c2ccccc2C(F)(F)F)O[C@]1(c1ccccc1)C1CCCCC1 returned HIF-2a inh 22.1, PAX8 inh HTS 53.6, EWS-Fli inh -9.0, CF NFkB block 54.0*, KKLEB tox 6.2 and CF NFkB conf 64.1*.
For O=C(CN1C(=O)NC2(CCCc3ccccc32)C1=O)c1ccc(F)c(F)c1 (stereo not given) the results were HIF-2a inh 0.0, PAX8 inh HTS -17.4, EWS-Fli inh -3.8, CF NFkB block 55.9*, KKLEB tox -39.1 and CF NFkB conf 11.0.
For C[C@H](CO)N1C[C@H](C)[C@H](CN(C)Cc2ccccc2)OCCCC[C@H](C)Oc2ccc(NC(=O)Nc3ccc4c(c3)OCO4)cc2C1=O the results were PAX8 inh HTS 3.4 and EWS-Fli inh 5.2.
CO[C@@H]1CN(C)C(=O)c2cc(NC(=O)NC3CCCCC3)ccc2OC[C@H](C)N(CC2CCOCC2)C[C@@H]1C was read as PAX8 inh HTS -11.7 and EWS-Fli inh 3.1.
CC(=O)N(C)C[C@@H]1Oc2ncc(-c3ccc(F)cc3)cc2C(=O)N([C@@H](C)CO)C[C@@H]1C was read as EWS-Fli inh -20.7.
Screening O=C(OCc1ccccc1)c1cccc(-c2nnc(-c3ccccc3)o2)c1 returned HIF-2a inh 10.6, CF NFkB block -11.6 and KKLEB tox 6.4.
COc1cc2c(Cc3ccccc3)cncc2cc1O was read as HIF-2a inh 13.0, PAX8 inh HTS -1.6, EWS-Fli inh -8.5, CF NFkB block 52.8*, KKLEB tox 3.0 and CF NFkB conf 66.0*.
For COc1ccc(-n2cc(-c3ccccc3)c3c(N4CC(C)OC(C)C4)ncnc32)cc1 (stereo not given) the results were HIF-2a inh 28.1, PAX8 inh HTS 27.5, EWS-Fli inh 3.9, CF NFkB block 82.5*, KKLEB tox -15.9 and CF NFkB conf 71.5*.
Screening CN(C)CCCN(C(=O)CCOc1ccccc1)c1nc2ccc(F)cc2s1 returned HIF-2a inh 6.5, PAX8 inh HTS 85.8*, EWS-Fli inh 9.3, CF NFkB block 91.2*, KKLEB tox -35.1 and CF NFkB conf 69.4*.
Cc1ccc(C(=O)Nc2cccc(C(F)(F)F)c2)cc1NC(=O)c1cnnc2ccccc12 was read as HIF-2a inh 1.9, PAX8 inh HTS 15.1, EWS-Fli inh -0.4, CF NFkB block 53.1*, KKLEB tox -24.7 and CF NFkB conf 51.6*.
`CO[C@H]1CN(C)C(=O)c2cc(NC(=O)Nc3c(C)noc3C)ccc2OC[C@@H](C)N(C)C[C@H]1C` gave PAX8 inh HTS -6.6 and EWS-Fli inh 3.1.
`CCC(=O)N[C@H]1CC[C@@H](CCNC(=O)Nc2ccc(C(F)(F)F)cc2)O[C@@H]1CO` gave PAX8 inh HTS 6.9 and EWS-Fli inh -14.5.
